Source: PubChem BioAssay (University of Kansas High Throughput Screening Laboratory)
mHTT CaM bind: inhibitors of human mutant huntingtin-calmodulin interaction; inhibition, % at 15 µM; 190,000 tested, 3.6% active; AlphaScreen His-mHTT/GST-CaM binding, luminescence; P42858;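 further: 0% = both proteins with DMSO and 100% = one protein alone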
Pf apPOL inh: Pf-apPOL DNA polymerase inhibition; Recombinant Pf-apPOL, molecular beacon fluorescence, 1.5 h; inhibition, % at 10 µM; 210,000 tested, 0.25% active
The depositor's hits bear a star; i = inactive; · = no result given; + = active, no number; ! = repeats disagree. A selection: hits, their analogues and other compounds. The true share with any hit is near 3.6%. No stated cut-off is given here; in the data, active means inhibition above about 50%; inactive means the rest.

SMILES | mHTT CaM bind | Pf apPOL inh
O=C(Nc1cccc(-c2nc3ncccc3o2)c1)C1CC1 | 2 | -3
COc1ccc(Cl)cc1NC(=O)c1c(NCc2cccnc2)sc2c1CCC(C)C2 (stereo not given) | 78* | -19
CCCS(=O)(=O)N1CCN=C1SCc1ccc(Cl)cc1Cl | -46 | -4
COc1ccc(-c2cc(C(F)(F)F)nc(N3CCCC3)n2)cc1OC | -26 | -5
O=[N+]([O-])C(=C1SCCS1)C(=C(Cl)Cl)N1CCOCC1 | 19 | -6
COc1ccc(C2C(C(=O)Nc3ccc(F)c(Cl)c3)CC(=O)N2c2ccc(OC)cc2)cc1 (stereo not given) | 100* | -5
CC(C)(C)[C@@H]1CCC(=O)N(CC[C@H](Sc2ccccc2)c2ccccc2)CC1 | -6 | -1
COc1cc(C(=O)O/N=C2\C=CC(=O)C=C2C)cc(OC)c1OC | i | 0
COc1cccc(NC(=O)c2cc(Br)ccc2OC)c1 | -6 | -1
CC1(C)CC(=O)C2=C(C1)Nc1ccc3ncccc3c1C2c1ccccn1 (stereo not given) | 1 | -1
CCc1ccc(S(=O)(=O)N=C2C=C(Nc3cccc(C(=O)O)c3)C(=O)c3ccccc32)cc1 | 80* | -3
COc1cc(C2(c3ccc(O)c(OC)c3)C(=O)Nc3c(C)cc(Br)cc32)ccc1O | 60* | 3
CC(=O)Nc1ccc(S(=O)(=O)N2CCN(Cc3ccc(Br)cc3)CC2)cc1 | 35 | -10
CCC(=O)N1CCc2c(c(COCc3ccc(C)cc3)nn2C)C1 | 14 | -2
Cc1sc2ccn(Cc3ccc(F)cc3)c(=O)c2c1C(=O)N1CCC(C)CC1 | 80* | -5
Cc1ccc2c(c1)NC(c1ccc([N+](=O)[O-])cc1)C1CC=CC21 (stereo not given) | 43 | -6
N/C(=N\OS(=O)(=O)c1ccc(Cl)cc1)c1ccccn1 | + | 4
CSc1ccc(C2Nc3cccc4cccc(c34)N2)cc1 | 69* | ·
Cc1ccc2nc(NC(=O)CSC3=NN4CCCC(=O)N=C4S3)sc2c1 | 4 | -5
CCOC(=O)c1cccc(NC(=O)C2CC3CCCN3C23C(=O)Nc2ccccc23)c1 (stereo not given) | 10 | 0
Cc1ccc(NC(=O)Cn2nc(N3CCCC3)c3ccccc3c2=O)cc1Cl | -4 | -2
CCN1C(=O)/C(=C\c2nc3ccccc3c(=O)n2CC)c2ccccc21 | 100* | -8
COc1ccc(C)cc1NC(=O)N1CCCC2(C1)Nc1ccccc1NC2=NC(C)(C)C (stereo not given) | 72* | 0
C1=CC2CC1CC21COC(c2ccc3oc4ccccc4c3c2)OC1 (stereo not given) | -17 | ·
N#Cc1cnc2ccccc2c1N1CCC(C(=O)Nc2cccc(F)c2)CC1 | -3 | 1
SMILES | mHTT CaM bind | Pf apPOL inh
CCOc1cc(C=C2C(=O)c3ccccc3C2=O)cc(Br)c1O | 66* | -4
O=C1OC(C(O)CO)C(O)C1O (stereo not given) | · | -3
Cc1ccc(-c2ccnc3c(C(=O)NCc4cccnc4)cnn23)cc1C | 3 | 2
CCCNC(=O)N1CCC(CCOc2ccccc2)CC1 | -7 | -5
CC(=O)C1=C(C)NC(SCc2cccc([N+](=O)[O-])c2)=C(C#N)C1c1ccccc1 (stereo not given) | 8 | -2
CC(=O)Oc1ccc2c(c1)OC(=Cc1ccccc1Br)C2=O | 0 | -6
NC(=S)NN=C1c2ccccc2-c2ccccc21 | 55* | ·
COc1ccc(C(=O)N2CCCC(c3ccnc(Nc4cccc(F)c4)n3)C2)cc1 (stereo not given) | 64* | -1
Cc1ccn(-c2ccc(C(=O)Nc3cccc(F)c3)cn2)n1 | -5 | 2
CSc1nnc2c(n1)OC(c1ccc(Br)s1)N(C(C)=O)c1ccccc1-2 (stereo not given) | 71* | 5
CC(C)(C)NC(=O)C1CC(=O)N(C2CCCCC2)C1 (stereo not given) | 2 | -4
CCOc1cc(/C=C2\C(=O)Nc3ccc(Br)cc32)cc(Br)c1OCC | 9 | 0
Cc1ccc(NC(=O)c2cnc(-c3ccc(C)cc3)nc2-c2ccncc2)cc1 | 0 | 0
O=C(CN1CCC2(CC1)N=C(c1cccc(F)c1)C(=O)N2)Nc1ccc(F)cc1 | 7 | 4
CCN(CC)C(C)CN1c2ccccc2Sc2ccccc21 (stereo not given) | · | -3
C=CCSc1nnc2c(n1)OC(/C=C/c1ccco1)Nc1ccc(Br)cc1-2 (stereo not given) | 87* | 1
COc1cccc(C=Nc2ccc([N+](=O)[O-])cc2Cl)c1O | 17 | -1
COCOCCn1cc(CN2CCS(=O)(=O)N(Cc3ccc(-c4ccc(C)cc4)cc3)C(C)C2=O)nn1 (stereo not given) | -4 | -19
CCCc1sc(NC(=O)c2cc(OC)c(OC)c(OC)c2)nc1-c1ccc(OC)c(OC)c1 | 55* | -1
O=C(CN1C(=O)C(c2ccccc2)=NC12CCCCCC2)Nc1cccc(F)c1 | 52* | -9
O=C(NCc1ccc(F)cc1)C1CCN(c2ccccc2Br)C1=O (stereo not given) | -1 | -6
CSc1ccc(CCNC(=O)c2cc3n(n2)CCCN(Cc2cccc(C)c2)C3=O)cc1 | 3 | -3
CCCc1nc2c(c(=O)n1CC(=O)NCc1ccc(C)cc1)CCN(Cc1ccccc1)C2 | 4 | -10
COc1cccc(C2C=C(c3ccc(F)cc3)Nc3ncnn32)c1OC(F)F (stereo not given) | 73* | -5
Cc1cc(C)nc(SCC(=O)NCc2ccco2)n1 | -6 | 1
SMILES | mHTT CaM bind | Pf apPOL inh
NC(=O)c1csc(-c2cnccn2)n1 | -13 | 18
CCN(CC)c1ccc(NC(=O)c2ncn[nH]2)cc1 | 41 | -2
COc1ccc(NS(=O)(=O)c2ccc3[nH]c(=O)sc3c2)cc1 | -5 | -1
Cc1ccc2cccc(I)c2n1 | · | -5
O=[N+]([O-])c1ccc(S(=O)(=O)N2CCN(c3ncccn3)CC2)cc1 | -3 | 99*
Fc1ccc(-c2nc(-c3ccc(OC(F)(F)F)cc3)no2)c(Cl)c1 | · | 9
COc1cc(C=C2SC(=S)N(C(C(=O)O)C(C)C)C2=O)cc(OC)c1O (stereo not given) | 61* | -23
Nc1nc2c(nc(N3CCOCC3)n2C2OC(CO)C(O)C2O)c(=O)[nH]1 (stereo not given) | -4 | ·
COc1ccc(NS(=O)(=O)c2ccc3[nH]c4c(c3c2)CCCC4)cc1 | 80* | -5
COC(=O)c1ccc(NS(=O)(=O)c2ccc3[nH]c4c(c3c2)CCCCC4)cc1 | 68* | -1
COc1ccc(C=C2Oc3c(ccc(O)c3CN3CCCC(C)C3)C2=O)c(OC)c1OC (stereo not given) | 27 | -8
O=C(Nc1c(F)c(F)c(F)c(F)c1F)c1ccccc1 | -10 | -9
Cc1nnc(N2C(=O)C(O)=C(C(=O)c3cccs3)C2c2ccc(Cl)c(Cl)c2)s1 (stereo not given) | 92* | -4
CCCSc1nc2c(c(C(F)(F)F)c1C#N)CCCCCC2 | -12 | ·
O=C1Nc2ccccc2Oc2cc([N+](=O)[O-])cc(Oc3ccc(Br)cc3)c21 | 42 | -7
CC(=O)c1ccc(N2CC(C)OC(C)C2)c([N+](=O)[O-])c1 (stereo not given) | · | -8
